The subject of experiment [1] is PRMT1 (protein arginine N-methyltransferase 1). The experiment can be described thus: small molecules binding arginine methyltransferase PRMT1 – biochemical, small-molecule microarray, 635 nm fluorescence, primary screen (AID 1088).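 Note: binding of Prmt1 protein to compounds spotted on small-molecule microarray slides.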 As to conditions: higher = more signal.
Experiment [2] is described as follows: growth effects on S. cerevisiae YJM789 – YJM789 clinical isolate, OD600, 24 h, basal, primary screen (AID 1089).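 Note: growth of clinical yeast isolate S. cerevisiae YJM 789 seeded 1000 cells per well; test concentration not given here.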 As to conditions: higher = more signal, called active from +8 up or from −8 down.
A short description of experiment [3]: S. pombe growth modifiers, basal conditions – strain 972, OD600, 24 h, no modulator, primary screen (AID 1090).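 Note: basal condition with compound alone and no growth modifier present; test concentration not given here.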 As to conditions: S. pombe 972 growth, higher = more signal, called active from +8 up or from −8 down.
Experiment [4] is described as follows: budding yeast growth modifiers under rapamycin – strain BY4716, OD600, 96 h, primary screen (AID 1091). Note: test concentration not given here. The settings on record: S. cerevisiae BY4716 + rapamycin, higher = more signal, called active from +8 up or from −8 down.
Experiment [5] deals with Torsin-1A-interacting protein 2 (Homo sapiens) (UniProt Q8NFQ8). The experiment can be described thus: small molecules binding lysate-expressed LULL1 – cell lysate, human LULL1 lysate, 635/667 nm fluorescence, primary screen (AID 1092).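 Note: probe is lysate of COS7 cells overexpressing human LULL1; score merges per-feature 667 nm fluorescence with signal-to-noise.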 As to conditions: small-molecule microarray, hLULL1 lysate binding, 635 nm fluorescence; higher = more signal.
Torsin-1A-interacting protein 2 (Homo sapiens), sequence (Q8NFQ8 whole entry, looked up): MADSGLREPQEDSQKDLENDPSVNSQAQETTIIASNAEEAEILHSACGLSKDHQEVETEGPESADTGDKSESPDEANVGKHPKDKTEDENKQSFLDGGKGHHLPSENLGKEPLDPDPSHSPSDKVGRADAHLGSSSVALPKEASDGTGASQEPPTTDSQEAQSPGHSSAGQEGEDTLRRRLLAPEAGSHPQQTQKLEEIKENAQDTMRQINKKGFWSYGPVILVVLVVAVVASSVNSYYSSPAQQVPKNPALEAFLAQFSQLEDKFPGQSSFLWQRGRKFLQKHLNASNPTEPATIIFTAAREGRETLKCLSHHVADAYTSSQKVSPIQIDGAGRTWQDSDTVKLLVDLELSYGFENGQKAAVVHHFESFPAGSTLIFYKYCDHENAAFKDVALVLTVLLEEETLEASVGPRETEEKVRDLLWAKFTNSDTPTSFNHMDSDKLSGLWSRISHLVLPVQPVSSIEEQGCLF
Experiment [6] in a line: optical density change of DRC41 E. coli – strain DRC41, OD650, 24 h, E. coli filamentation project, primary screen (AID 1093).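 Note: MC1000 strain lacking acrAB efflux and sulA so SOS filamentation is blocked; test concentration not given here.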 As to conditions: E. coli DRC41 growth, higher = more signal, called active from +8 up or from −8 down.
Experiment [7] in a line: probe aLefty2 binding to arrayed compounds – biochemical, biotinylated probe, 635/667 nm fluorescence, primary screen (AID 1094).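 Note: score merges spot fluorescence near 667 nm with spot signal-to-noise ratio.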 As to conditions: small-molecule microarray, higher = more signal.
For experiment [8], the system named is Noggin (protein binding on small-molecule microarray). Nature of the experiment: small molecules binding Noggin protein – biochemical, 635/667 nm fluorescence, primary screen (AID 1095).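 Note: score merges 667 nm feature fluorescence with signal to noise over triplicate slides.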 As to conditions: 635 nm fluorescence, higher = more signal.
Experiment [9] has as its target Neurogenic locus notch homolog protein 3 (Homo sapiens) (UniProt Q9UM47). Nature of the experiment: small molecules binding NOTCH3 protein – biochemical, 635/667 nm fluorescence, primary screen (AID 1096). As to conditions: small-molecule microarray, 635 nm fluorescence, higher = more signal.
Experiment [10] can be described thus: probe aEGFR binding to arrayed compounds – biochemical, biotinylated probe, 635/667 nm fluorescence, primary screen (AID 1097).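 Note: probe is a biotinylated anti-EGFR antibody binding compounds printed on slides; score combines fluorescence near 667 nm and signal to noise of each spot.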 The settings on record: small-molecule microarray, higher = more signal.

This passage reports composite z-score and z-score results from PubChem BioAssay.

Calls of active or inactive are those of the source.

Neurogenic locus notch homolog protein 3 (Homo sapiens), sequence (Q9UM47 whole entry, looked up): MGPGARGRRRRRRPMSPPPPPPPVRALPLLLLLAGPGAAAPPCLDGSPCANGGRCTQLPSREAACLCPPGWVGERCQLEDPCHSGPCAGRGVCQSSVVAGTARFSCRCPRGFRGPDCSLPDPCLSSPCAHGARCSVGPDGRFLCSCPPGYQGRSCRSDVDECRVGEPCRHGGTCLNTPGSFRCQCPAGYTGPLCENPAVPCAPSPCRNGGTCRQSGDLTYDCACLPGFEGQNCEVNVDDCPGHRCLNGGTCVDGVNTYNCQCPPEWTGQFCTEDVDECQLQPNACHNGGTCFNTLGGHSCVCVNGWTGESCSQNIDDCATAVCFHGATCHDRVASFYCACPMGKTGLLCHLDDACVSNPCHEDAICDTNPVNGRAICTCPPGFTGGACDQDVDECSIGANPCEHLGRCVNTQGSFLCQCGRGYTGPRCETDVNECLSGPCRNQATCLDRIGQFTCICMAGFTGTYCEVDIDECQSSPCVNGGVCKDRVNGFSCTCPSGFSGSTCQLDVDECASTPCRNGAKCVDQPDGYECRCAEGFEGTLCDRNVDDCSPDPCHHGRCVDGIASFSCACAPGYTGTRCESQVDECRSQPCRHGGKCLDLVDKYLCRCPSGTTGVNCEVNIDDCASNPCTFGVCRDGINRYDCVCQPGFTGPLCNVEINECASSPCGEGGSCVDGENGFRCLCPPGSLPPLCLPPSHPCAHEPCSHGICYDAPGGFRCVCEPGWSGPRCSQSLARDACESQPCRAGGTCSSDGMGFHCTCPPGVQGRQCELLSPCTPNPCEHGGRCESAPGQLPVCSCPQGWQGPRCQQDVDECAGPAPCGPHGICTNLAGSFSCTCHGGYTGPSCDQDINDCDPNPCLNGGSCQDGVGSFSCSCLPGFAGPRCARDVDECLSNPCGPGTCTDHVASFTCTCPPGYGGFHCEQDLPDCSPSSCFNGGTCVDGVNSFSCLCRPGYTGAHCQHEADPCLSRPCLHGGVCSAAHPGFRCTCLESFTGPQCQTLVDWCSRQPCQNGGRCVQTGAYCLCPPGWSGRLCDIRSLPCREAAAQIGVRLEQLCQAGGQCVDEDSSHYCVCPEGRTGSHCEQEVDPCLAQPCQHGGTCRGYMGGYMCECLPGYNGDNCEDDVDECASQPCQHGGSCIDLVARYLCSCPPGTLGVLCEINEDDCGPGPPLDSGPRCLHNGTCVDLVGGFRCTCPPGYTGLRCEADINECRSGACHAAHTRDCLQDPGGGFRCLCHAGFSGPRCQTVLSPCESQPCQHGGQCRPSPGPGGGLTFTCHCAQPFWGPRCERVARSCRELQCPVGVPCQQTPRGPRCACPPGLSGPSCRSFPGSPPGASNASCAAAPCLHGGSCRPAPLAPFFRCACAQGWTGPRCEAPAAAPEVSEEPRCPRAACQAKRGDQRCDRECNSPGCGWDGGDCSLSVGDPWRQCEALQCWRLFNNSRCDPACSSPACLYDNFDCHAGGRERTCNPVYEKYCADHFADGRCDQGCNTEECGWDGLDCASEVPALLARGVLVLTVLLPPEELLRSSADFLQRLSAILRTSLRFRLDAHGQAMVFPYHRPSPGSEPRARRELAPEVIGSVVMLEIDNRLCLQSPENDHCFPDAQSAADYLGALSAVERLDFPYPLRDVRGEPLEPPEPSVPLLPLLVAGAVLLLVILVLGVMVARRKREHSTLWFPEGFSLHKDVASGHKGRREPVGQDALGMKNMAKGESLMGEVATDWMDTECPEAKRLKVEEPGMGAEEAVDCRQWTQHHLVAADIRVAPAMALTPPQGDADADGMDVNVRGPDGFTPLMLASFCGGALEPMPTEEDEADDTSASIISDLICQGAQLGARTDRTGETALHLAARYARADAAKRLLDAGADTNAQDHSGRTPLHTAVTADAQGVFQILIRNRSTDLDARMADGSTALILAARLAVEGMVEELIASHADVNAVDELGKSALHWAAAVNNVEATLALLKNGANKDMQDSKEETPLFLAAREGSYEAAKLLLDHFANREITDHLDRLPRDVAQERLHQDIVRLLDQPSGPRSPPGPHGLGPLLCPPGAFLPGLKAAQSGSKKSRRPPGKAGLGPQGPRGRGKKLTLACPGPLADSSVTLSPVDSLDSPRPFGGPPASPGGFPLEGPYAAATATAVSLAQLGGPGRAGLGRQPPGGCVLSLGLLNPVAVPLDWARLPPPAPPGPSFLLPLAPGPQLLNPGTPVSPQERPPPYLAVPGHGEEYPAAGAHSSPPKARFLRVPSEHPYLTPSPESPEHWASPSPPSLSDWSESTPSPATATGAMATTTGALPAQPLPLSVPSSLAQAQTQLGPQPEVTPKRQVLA

With `COc1ccc([Si](C)(C)[C@H]2[C@H](CCO)O[C@@]3(C(=O)N(Cc4cccc(N5CCCCC5=O)c4)c4ccccc43)[C@@H]2C)cc1`, the composite z-score is 1.54 in experiment [1]; 1.56 in experiment [5]; -0.0732 in [7]; 0.296 in experiment [8]; 0.896 in experiment [9]; 0.214 in [10]. The z-score in experiment [2] is 2.01 (inactive); in experiment [3] it was -1.99 (inactive); in experiment [4], 2.68 (inactive); in experiment [6], 0.525 (inactive).
As for `COc1ccc(C(O)C2C=CC3C(=O)N(c4ccccc4)C(=O)C3N2Nc2ccc(C#N)cc2)c2ccccc12` (stereo not given), the composite z-score in experiment [1] is 1.35; in [5], 3.38; in [7], 0.397; in experiment [8], 0.238; in experiment [9] it was 1.08; in [10], -0.0424. Besides, the z-score in [2] was -1.89 (inactive); in experiment [3], 2.35 (inactive); in experiment [4] it was 0.906 (inactive); in experiment [6], -0.945 (inactive).
As to `CCOC(=O)C1=C[C@@H](c2ccccc2)N(S(=O)(=O)c2ccc(C)cc2)[C@H]1c1cccc(Cl)c1`, the composite z-score in experiment [1] came out at 1.57; in [5] it was 2.67; in experiment [7], 0.268; in experiment [8] it was 0.688; in experiment [9], 1.07; in [10], 0.143. For the same compound, the z-score in experiment [2] is 0.962 (inactive); in experiment [3], 1.71 (inactive); in experiment [4] it was 2.24 (inactive); in experiment [6], -0.913 (inactive).
`COCC(=C=CC[C@H](O)c1ccc(OCCO)cc1)C[C@H](O)COCc1ccccc1`: the composite z-score was 1.51 in [1]; 1.64 in [5]; -0.298 in [7]; 1.4 in [8]; 0.573 in [9]; -0.02 in [10]. Besides, the z-score in experiment [2] was -1.49 (inactive); in [3], -1.44 (inactive); in experiment [4], -0.885 (inactive); in experiment [6], 0.825 (inactive).
As for `CCOC(=O)[C@H]1C/C=C/C[C@H](C(=O)OCC)C(=O)O[C@H]2[C@@H](OC)O[C@H](CO)[C@@H](OC(=O)Nc3ccc(OC)cc3)[C@@H]2OC1=O`, the composite z-score was 1.49 in experiment [1]; 2.03 in experiment [5]; 0.217 in experiment [7]; 0.713 in experiment [8]; 1.09 in experiment [9]; -0.0737 in [10]. The z-score in experiment [2] is 1.04 (inactive); in experiment [3], -0.0368 (inactive); in experiment [4], 3.56 (inactive); in [6], 1.3 (inactive).
On to `O=C1C[C@@](C(=O)NCC(F)(F)F)(c2ccc([N+](=O)[O-])cc2)[C@@H](c2ccc(CO)cc2)N1C1CCCCC1`, for which the composite z-score in experiment [1] was 1.56; in [5] it was 3.48; in experiment [7] it was 0.11; in [8], 0.956; in [9] it was 0.823; in experiment [10] it was -0.0271. Besides, the z-score in [2] was -0.748 (inactive); in experiment [3], -0.209 (inactive); in experiment [4], -0.917 (inactive); in [6], 0.258 (inactive).
Take `C=C(CCCC)/C(=C/C[C@@H](OC(=O)c1ccncc1)c1cccc(OCCO)c1)c1cnc2ccccc2c1`: the composite z-score in experiment [1] worked out at 1.57; in experiment [5] it was 1.52; in experiment [7] it was 0.0113; in experiment [8], 1.55; in experiment [9] it was 1.06; in experiment [10], 0.0617. Further, the z-score is -2.12 (inactive) in [2], -1.98 (inactive) in [3], 1.53 (inactive) in [4] and 0.657 (inactive) in [6].
For `COc1ccc([Si](C)(C)[C@H]2[C@H](CCn3cc([C@H](O)c4ccccc4)nn3)O[C@@]3(C(=O)N(Cc4cccc(N5C(=O)c6cccc7cccc5c67)c4)c4ccccc43)[C@@H]2C)cc1`, the composite z-score is 0.492 in experiment [1]; 1.28 in experiment [5]; -0.134 in [7]; -1.17 in experiment [8]; -0.871 in experiment [9]; -0.21 in experiment [10]. The z-score was -0.844 (inactive) in experiment [2], 0.723 (inactive) in experiment [3], 0.635 (inactive) in experiment [4] and -0.666 (inactive) in experiment [6].
Take `COCCCNC(=O)[C@]1(Cc2ccccc2N=[N+]=[N-])N=C(c2ccc(OCCCO)cc2)O[C@@H]1c1ccccc1N=[N+]=[N-]`: the composite z-score turned out to be 1.26 in experiment [1]; 2.72 in experiment [5]; 0.23 in experiment [7]; 0.115 in experiment [8]; 0.836 in experiment [9]; 0.0656 in [10]. The z-score was -0.922 (inactive) in experiment [2], -0.808 (inactive) in experiment [3], 1.75 (inactive) in experiment [4] and 0.561 (inactive) in experiment [6].
Turning to `CN(C)CCCCNC(=O)[C@H]1C[C@H]2C(=O)N[C@@H](CCCCN(C)C)C(=O)N2[C@H]1c1cccc(OCCO)c1`, the composite z-score in experiment [1] is 1.53; in experiment [5], 2.74; in [7], -0.0474; in experiment [8] it was 1.38; in [9] it was 0.993; in experiment [10], -0.219. Also, the z-score in experiment [2] was 0.328 (inactive); in [3], 1.22 (inactive); in experiment [4], -0.378 (inactive); in experiment [6], -0.0359 (inactive).
Turning to `O=C1O[C@@H](c2ccccc2)[C@@H](c2ccccc2)N2[C@@H](c3ccccc3OCCO)[C@]3(C(=O)Nc4ccc(C#CCCO)cc43)[C@@H](C(=O)Nc3nc4ccccc4s3)[C@H]12`, the composite z-score in [1] was 1.55; in experiment [5], 2.64; in experiment [7] it was 0.259; in experiment [8], 0.448; in [9], 1.05; in experiment [10] it was 0.131. In addition, the z-score in experiment [2] is 1.49 (inactive); in experiment [3], -0.487 (inactive); in experiment [4] it was 3.2 (inactive); in experiment [6] it was 1.59 (inactive).
For the compound `O=C1NC(=O)C2C1C=CC(C(O)c1cc(C(F)(F)F)cc(C(F)(F)F)c1)N2Nc1ccc(Cl)cc1Cl` (stereo not given), the composite z-score was 0.33 in experiment [1]; 2.24 in [5]; 0.0094 in experiment [7]; -0.93 in [8]; 0.398 in [9]; 0.228 in experiment [10]. In addition, the z-score in experiment [2] is -1.44 (inactive); in experiment [3] it was -17 (active); in experiment [4], -0.256 (inactive); in experiment [6], -2.34 (inactive).
On to `COC(=O)[C@@]1(Cc2ccccc2)[C@H]2c3cc(C(=O)N4CCCC4)n(C[C@H](O)CO)c3C[C@H]2CN1C(=O)c1ccccc1`, for which the composite z-score in experiment [1] is -0.956; in experiment [5] it was 3.45; in experiment [7], 0.127; in experiment [8], 0.334; in experiment [9] it was 0.873; in [10], 0.08. Further, the z-score in experiment [2] is 0.43 (inactive); in [3], 1.74 (inactive); in [4], -0.167 (inactive); in experiment [6], -0.436 (inactive).
Turning to `[N-]=[N+]=NCc1ccccc1C[C@@]1(C(N)=O)N=C(c2ccc(OCCCO)cc2)O[C@@H]1c1ccccc1CN=[N+]=[N-]`, the composite z-score in [1] was 1.22; in [5], 2.94; in experiment [7], 0.123; in experiment [8], -0.0392; in [9] it was 0.808; in [10], 0.263. For the same compound, the z-score was 0.656 (inactive) in [2], -0.0127 (inactive) in experiment [3], 0.0339 (inactive) in [4] and 0.585 (inactive) in [6].
